Consider 39 molecules from PubChem BioAssay (EPA / NIEHS).

Results filed as inconclusive are left out. The source made the active and inactive calls. Rule for the calls: active = hit-call score of the fitted dose curve at least 0.9, where 1 is the maximum; inconclusive = response in the unintended direction; inactive = score below 0.9.

Sequence of Glyceraldehyde-3-phosphate dehydrogenase (Homo sapiens) (P04406 whole entry, looked up): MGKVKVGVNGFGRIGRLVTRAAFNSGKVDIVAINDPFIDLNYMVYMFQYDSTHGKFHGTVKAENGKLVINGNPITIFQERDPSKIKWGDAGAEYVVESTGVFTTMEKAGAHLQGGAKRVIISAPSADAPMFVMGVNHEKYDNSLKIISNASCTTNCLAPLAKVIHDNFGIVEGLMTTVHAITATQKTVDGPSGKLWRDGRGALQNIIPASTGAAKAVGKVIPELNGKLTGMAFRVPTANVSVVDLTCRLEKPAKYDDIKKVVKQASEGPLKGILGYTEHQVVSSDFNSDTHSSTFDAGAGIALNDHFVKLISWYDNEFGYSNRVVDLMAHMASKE

Read-out in this test: Glyceraldehyde-3-phosphate dehydrogenase (Homo sapiens) (UniProt P04406)
In words: CLD_GAPDH_6hr: CellzDirect (CLD) Gene Expression Assay for Baseline Control (Glyceraldehyde 3-phosphate dehydrogenase) at 6 hours (AID 2283681).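 Note: active means increased signal relative to DMSO vehicle.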 The method, then:
CLD_6hr is a cell-based, multiplexed-readout assay that uses hepatocyte, a human liver primary cell, with measurements taken at 6 hours after chemical dosing in a 96-well plate.CLD_GAPDH_6hr is one of 16 assay component(s) measured or calculated from the CLD_6hr assay. It is designed to make measurements of mRNA induction, a form of inducible reporter, as detected with chemiluminescence signals by Quantitative Nuclease Protection Assay (qNPA) technology.Data from the assay component CLD_GAPDH_6hr was analyzed at the endpoint, CLD_GAPDH_6hr, in the positive analysis fitting direction relative to DMSO as the negative control and baseline of activity. Using a type of inducible reporter, gain-of-signal activity can be used to understand changes in the reporter gene as they relate to the gene GAPDH. Furthermore, this assay endpoint can be referred to as a secondary readout, because this assay has produced multiple assay endpoints where this one serves a background control function. To generalize the intended target to other relatable targets, this assay endpoint is annotated to the background measurement intended target family, where subfamily is baseline control.
Human hepatocyte cultures were treated daily for two consecutive days with fresh dosing solutions containing appropriate concentrations of the 320 ToxCast chemicals (chemical identities were blinded to CellzDirect and other ToxCast collaborators), vehicle control (0.2% DMSO), and positive control inducers as summarized in Table 1. Due to the large number of treatment groups and chemicals examined, the ToxCast chemicals were divided into two groups (spanning two independent cultures of hepatocytes from separate donor preparations (Hu778: ToxCast plates 1 and 2; Hu776: ToxCast plates 3 and 4). Each preparation of human hepatocyte cultures was treated with respective vehicle control, medium only control, set of six positive controls/reference chemicals for the five hepatic receptor pathways, and a subset of eight of the ToxCast chemicals (indoxacarb, pyrithiobac-sodium, norflurazon, cyhalofop-butyl, methomyl, thiram, acetochlor, and propiconazole). These replicate data, coupled with internal replicates designed within the blinded ToxCast chemical library, provided additional data to evaluate interindividual differences between hepatocyte preparations and their potential impact on chemical profiles.Cell morphology and integrity were evaluated using phase-contrast microscopy as an indicator of hepatocyte cell health (Tyson & Green, 1987). Cultures for each treatment group (i.e., media, vehicle [0.2% DMSO], positive control inducers [multiple concentrations], and the ToxCast chemicals [multiple concentrations]) were observed and cell morphology was assessed relative to vehicle control cultures at each harvest time point (0, 6, 24, or 48 h). […] Images were evaluated at the conclusion of the study to assess changes in cell integrity and account for the effects of chemical exposure on uncharacteristic changes in concentration-dependent gene expression profiles. The results from these determinations of apparent cytotoxicity were annotated (yes/no) alongside the corresponding qNPA data for reference.At the conclusion of each treatment period, hepatocyte cultures (96-well) were washed with 1 volume of HBSS, lysed by addition of 25 ul ArrayPlate lysis buffer (HTG, Tucson, AZ), and 70 ul/well of Denaturation Oil, denatured by incubation at 95C for 10 min, and frozen at approximately -70C until analysis by nuclease protection assay (qNPA) (Roberts et al., 2007). For qNPA analysis, cell lysates were thawed at 50C for approximately 30 min, qNPA probes were added, and samples were incubated at 95C for 10 min to begin the detection process by denaturing the target RNA, dissociating the duplexes and secondary structure hybridization. At the conclusion of the hybridization period, S1 nuclease reagent was added to each sample to digest all nonprotected nucleotides at 50C for 60-90 min. […]
With `CCOC(=O)C(Cl)Cc1cc(-n2nc(C)n(C(F)F)c2=O)c(F)cc1Cl` (centres undefined), the molecule was classed as inactive.
As for `Cc1cc(Cl)ccc1OCC(=O)O`, the call was inactive.
The entry for `C=CCC1=C(C)[C@@H](OC(=O)[C@@H]2[C@@H](C=C(C)C)C2(C)C)CC1=O` is “inactive”; for `CC(C)(C)c1ccc(CSc2cnn(C(C)(C)C)c(=O)c2Cl)cc1` it is “inactive”; for `CS/C(C)=N/OC(=O)N(C)SN(C)C(=O)O/N=C(\C)SC` it is “inactive”.
Take `CC(C)C1(C)N=C(c2nc3ccccc3cc2C(=O)O)NC1=O` (centres undefined): the outcome was inactive.
The same measure for `COc1nc(NC(C)C)nc(NC(C)C)n1`: “inactive”.
On to `CCCCOC(=O)c1ccccc1C(=O)OCCCC`, for which the outcome was inactive.
The same measure for `CCCCNC(=O)n1c(NC(=O)OC)nc2ccccc21`: “inactive”; for `COC(=O)C=C(C)OP(=O)(OC)OC`: “inactive”.
As to `CCCCC(CC)COC(=O)c1ccccc1C(=O)OCC(CC)CCCC` (centres undefined), the result was inactive.
On to `CNC(=O)ON=CC(C)(C)SC`, for which the call was inactive.
The entry for `CCNc1nc(Cl)nc(NC(C)C)n1` is “inactive”; for `CC1COC(Cn2cncn2)(c2ccc(Oc3ccc(Cl)cc3)cc2Cl)O1` (centres undefined) it is “inactive”; for `CN(C)C(=S)SSC(=S)N(C)C` it is “inactive”.
The same measure for `CC(C)Oc1cc(-n2nc(C(C)(C)C)oc2=O)c(Cl)cc1Cl`: “inactive”; for `CCNc1nc(Cl)nc(NCC)n1`: “inactive”.
As for `O=C(O)COc1nc(Cl)c(Cl)cc1Cl`, the call was inactive.
On to `O=C(Nc1ccccc1)Nc1ccnc(Cl)c1`, for which the result was inactive.
Consider `N#Cc1nn(-c2c(Cl)cc(C(F)(F)F)cc2Cl)c(N)c1S(=O)C(F)(F)F` (centres undefined), for which the call was inactive.
The same measure for `COc1nc(C)nc(NC(=O)NS(=O)(=O)c2ccccc2CCC(F)(F)F)n1`: “inactive”; for `N#Cc1cc(Br)c(O)c(Br)c1`: “inactive”; for `CNC(=S)S`: “inactive”.
The same measure for `O=C(O)c1nc(Cl)ccc1Cl`: “inactive”; for `CCOc1cc(Oc2ccc(C(F)(F)F)cc2Cl)ccc1[N+](=O)[O-]`: “inactive”; for `COP(=S)(OC)Oc1nc(Cl)c(Cl)cc1Cl`: “inactive”.
For the molecule `Cc1ccc(-c2c(Cl)nc(C#N)n2S(=O)(=O)N(C)C)cc1`, the outcome was inactive.
Turning to `Oc1ccccc1-c1ccccc1`, the outcome was inactive.
As to `OC(c1ccc(Cl)cc1)(c1cncnc1)c1ccccc1Cl` (centres undefined), the call was inactive.
The entry for `CCON=C(CC)C1=C(O)CC(c2c(C)cc(C)cc2C)CC1=O` (centres undefined) is “inactive”; for `CC(Oc1ccc(Cl)cc1Cl)C(=O)O` (centres undefined) it is “inactive”.
In the case of `CO/C=C(/C(=O)OC)c1ccccc1Oc1cc(Oc2ccccc2C#N)ncn1`, the outcome was inactive.
The same measure for `Cc1c(F)c(F)c(COC(=O)C2C(/C=C(\Cl)C(F)(F)F)C2(C)C)c(F)c1F` (centres undefined): “inactive”; for `CCOC(=O)CC(SP(=S)(OC)OC)C(=O)OCC` (centres undefined): “inactive”.
The same measure for `CCCCNC(=O)OCC#CI`: “inactive”; for `COC(=O)N(OC)c1ccccc1COc1ccn(-c2ccc(Cl)cc2)n1`: “inactive”.
Turning to `COC(=O)C(C)Oc1ccc(Oc2ccc(Cl)cc2Cl)cc1` (centres undefined), the call was inactive.
The same measure for `COc1nc(C)nc(NC(=O)NS(=O)(=O)c2ccccc2Cl)n1`: “inactive”; for `C=CC1(C)OC(=O)N(c2cc(Cl)cc(Cl)c2)C1=O` (centres undefined): “inactive”.
